We go through 8 molecules from PubChem BioAssay (Tox21).

Values joined by “and” are separate entries in the source; they are usually repeats but may differ in a detail not shown here. Equal values may be shown once. Inconclusive results are not listed. The source holds several records for some structures; these can differ, active in one and inactive in another. Active and inactive are the calls of the source. Unless noted, calls come from the whole dose curve; as a rule, active = well fitted curve in the direction sought with a large enough effect in the repeat runs; inconclusive = weak or mixed curves; inactive = no such curve, though single readings can be large; an effect the other way counts as inactive or inconclusive.

Experiment [1] in a line: qHTS assay to identify small molecule antagonists of the androgen receptor (AR) signaling pathway using the MDA cell line in the presence of 0.5 nM R1881 - cell viability counter screen (AID 1259242). Note: nearly all actives have a fitted effect of over 45% in size. Note: potency is the fitted concentration of half-maximal effect. The method, boiled down:
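Concentration-response screen of compounds for toxicity in MDA-kb2 reporter cells: 16 hr at 37C with 0.5 nM R1881, endpoint live-cell protease fluorescence measured in the reporter wells.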
(In qHTS, concentration-response curves come from the screen itself.)

In experiment [2] the target is Estrogen receptor (Homo sapiens) (UniProt P03372). Put plainly: qHTS assay to identify small molecule antagonists of the estrogen receptor alpha (ER-alpha) signaling pathway using the BG1 cell line in the presence of 0.1 nM 17-beta-estradiol (AID 1259244). Note: nearly all actives have a fitted effect of over 50% in size. Note: potency is the fitted concentration of half-maximal effect. An outline of the steps:
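Compounds were tested against 0.1 nM (final) 17beta-estradiol in VM7Luc4E2 cells, which express full-length ER-alpha and an ERE-luciferase reporter; luminescence was recorded following 22 h exposure.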

Experiment [3] in a line: qHTS assay to identify small molecule HDAC inhibitors (AID 1259364). Note: potency is the fitted concentration of half-maximal effect.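 Note: wild-type HCT-116 cells with endogenous class I/II HDAC activity; nearly all actives have a fitted effect of over 45% in size.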 The method, boiled down:
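Screening used wild-type human colon HCT-116 cells incubated overnight, dosed with compounds for 2 hours, and assayed with a homogeneous luminogenic HDAC I/II reagent for 30 minutes at room temperature.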

Experiment [4] in a line: qHTS assay to identify small molecule HDAC inhibitors - cell viability counter screen (AID 1259365). Note: nearly all actives have a fitted effect of over 50% in size. Note: potency is the fitted concentration of half-maximal effect. The method, boiled down:
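HCT-116 (wild type), 1,500 cells/well, overnight 37C/5% CO2; compound in DMSO 2hr; CellTiter-Glo 30min RT; luminescence read.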

The nature of experiment [5]: qHTS assay to identify small molecule agonists of the sonic hedgehog signaling (Shh) pathway - cell viability counter screen (AID 1259366). Note: nearly all actives have a fitted effect of over 50% in size. Note: potency is the fitted concentration of half-maximal effect. The method, boiled down: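 CellTiter-Fluor fluorescence read-out, 1 hr at 37C, added after 23hr compound exposure. Cells: 3T3 Gli1-Luc, an NIH/3T3 clone with stably integrated Gli1-Luc reporter, plated 4hr before compound.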
A short description of experiment [6]: qHTS assay to identify small molecule agonists of the sonic hedgehog signaling (Shh) pathway (AID 1259368; calls by dose curve;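 note: NIH/3T3-derived 3T3Gli1-Luc cells carrying a stable Gli1-driven firefly luciferase reporter; series mostly up to about 92 µM; nearly all actives have a fitted effect of over 15% in size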). An outline of the steps:
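Hedgehog pathway agonism scored by increased firefly luciferase luminescence in 3T3Gli1-Luc cells treated 24 hr at 37 C; detection used a 30 min room-temperature reagent incubation.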

A short description of experiment [7]: qHTS assay to identify small molecule antagonists of the estrogen receptor beta (ER-beta) signaling pathway - cell viability counter screen (AID 1259382). Note: nearly all actives have a fitted effect of over 55% in size. Note: potency is the fitted concentration of half-maximal effect. An outline of the steps: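 Readout: luminescence, CellTiter-Glo, same wells as bla assay. System: ER-beta-UAS-bla GripTite HEK293T, 2% charcoal-stripped FBS. Exposure: compounds plus 1nM 17-beta-estradiol, 16 hr, 37C.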

Experiment [8] deals with Estrogen receptor (Homo sapiens) (UniProt P03372). Put plainly: qHTS assay to identify small molecule agonists of the estrogen receptor alpha (ER-alpha) signaling pathway in the presence of an antagonist (AID 1259383; calls by dose curve; note: top concentration of the series differs between compounds; nearly all actives have a fitted effect of over 15% in size). The method, boiled down:
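Quantitative HTS confirmation: compounds titrated at 15 concentrations onto estrogen-deprived VM7Luc4E2 cells carrying a four-ERE luciferase construct, with ICI-182,780 present at 10.0nM final. Signal is luminescence after 22hr exposure.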

In experiment [9] the target is Thyrotropin receptor (Homo sapiens) (UniProt P16473). Put plainly: qHTS assay to identify small molecule antagonists of the thyroid stimulating hormone receptor (TSHR) signaling pathway (AID 1259385; calls by dose curve; note: nearly all actives have a fitted effect of over 20% in size). An outline of the steps:
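TSHR-HEK293 cells were plated and held 18 h at 37C/5% CO2, then given compound plus Ro20-1724 and stimulated with TSH at 1.5 ng/mL final. After 30 min at room temperature, cAMP was detected with cAMP-d2/anti-cAMP-cryptate (1 h) by fluorescence.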

Experiment [10] in a line: qHTS assay to identify small molecule antagonists of the sonic hedgehog signaling (Shh) pathway - cell viability counter screen (AID 1259367). Note: nearly all actives have a fitted effect of over 55% in size. Note: potency is the fitted concentration of half-maximal effect. An outline of the steps: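 Cytotoxicity was assessed in parallel with Shh reporter activity by measuring live-cell protease fluorescence (CellTiter-Fluor) in NIH/3T3 cells stably carrying Gli1-Luc, treated with compound under conditioned medium stimulation for 23 hr plus 1 hr reagent incubation.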

The target of experiment [11] is Estrogen receptor beta (Homo sapiens) (UniProt Q92731). Put plainly: qHTS assay to identify small molecule agonists of the estrogen receptor beta (ER-beta) signaling pathway (AID 1259377; active = well fitted activation curve with a large enough effect in the signal ratio in the repeat runs, not every such curve was filed as active; the % refers to the signal ratio). An outline of the steps:
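Beta-lactamase reporter readout: fluorescence of LiveBLAzer B/G FRET substrate after 2 h at room temperature, following 16 h compound treatment of ER-beta-UAS-bla HEK293T cells at 37C in 2% charcoal-stripped FBS medium.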

For experiment [12] the target is unchanged. Put plainly: qHTS assay to identify small molecule antagonists of the estrogen receptor beta (ER-beta) signaling pathway (AID 1259378; active = well fitted inhibition curve with a large enough effect in the signal ratio in the repeat runs, not every such curve was filed as active; the % refers to the signal ratio; note: potency is the fitted concentration of half-maximal effect). The method, boiled down:
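ER-beta-UAS-bla HEK293T (GripTite) cells in 2% charcoal-stripped FBS medium were preincubated 6 hr at 37C, dosed with compound, then stimulated with 1 nM E2 (final) for 16 hr; beta-lactamase reporter read by B/G FRET fluorescence after 2 hr substrate loading.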

A short description of experiment [13]: qHTS assay to identify small molecule agonists of the androgen receptor (AR) signaling pathway in the presence of an antagonist - cell viability counter screen (AID 1259379). Note: nearly all actives have a fitted effect of over 25% in size. Note: potency is the fitted concentration of half-maximal effect. An outline of the steps:
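MDA-kb2 viability measured by CellTiter-Fluor fluorescence in the same wells as the luciferase signal; nilutamide 3.0uM final; 15-point compound titration; 16 hr at 37C.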

Experiment [14] is described as follows: qHTS assay to identify small molecule agonists of the estrogen receptor beta (ER-beta) signaling pathway - cell viability counter screen (AID 1259380). Note: nearly all actives have a fitted effect of over 30% in size. Note: potency is the fitted concentration of half-maximal effect. The method, boiled down: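 Measured: luminescence from CellTiter-Glo after 30 min at room temperature, added to wells already read for the LiveBLAzer FRET reporter (2 hr substrate); ER-beta-UAS-bla HEK293T cells had 16 hr compound treatment at 37C, 5% CO2.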

Experiment [15] can be described thus: qHTS assay to identify small molecule agonists of the estrogen receptor alpha (ER-alpha) signaling pathway in the presence of an antagonist - cell viability counter screen (AID 1259386).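 Note: cells exposed to compounds for 22 h at 37 °C before the viability read; nearly all actives have a fitted effect of over 30% in size.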 Note: potency is the fitted concentration of half-maximal effect. An outline of the steps: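 The test measures whether compounds kill ER-alpha reporter cells (VM7Luc4E2) under antagonist co-treatment (ICI-182,780, 10.0nM). Fluorescence from CellTiter-Fluor is read after a 22hr exposure.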

Experiment [16] can be described thus: qHTS assay to identify small molecule agonists or antagonists of the thyroid stimulating hormone receptor (TSHR) signaling pathway - wild type cell line counter screen (AID 1259384; calls by dose curve). The method, boiled down:
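Wild-type HEK293 cells were plated 18 h at 37 C/5% CO2, pin-dosed with compound plus Ro20-1724 medium, held 30 min at room temperature, then given cAMP-d2 and anti-cAMP-cryptate; fluorescence was read after 1 h. Fifteen concentrations, triplicate.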

The target of experiment [17] is Androgen receptor (Homo sapiens) (UniProt P10275). Put plainly: qHTS assay to identify small molecule agonists of the androgen receptor (AR) signaling pathway in the presence of an antagonist (AID 1259381; calls by dose curve; note: nearly all actives have a fitted effect of over 15% in size). An outline of the steps:
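Luminescent ONE-Glo read, 30min at room temperature, follows 16hr compound exposure (15 concentrations) of MDA-kb2 cells at 37C, 0% CO2, with nilutamide added at 3.0uM final.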

The nature of experiment [18]: qHTS assay to identify small molecule antagonists of the sonic hedgehog signaling (Shh) pathway (AID 1259369; calls by dose curve; note: nearly all actives have a fitted effect of over 45% in size; note: potency is the fitted concentration of half-maximal effect). The method, boiled down:
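NIH/3T3 stable Gli1-Luc clone, 2,000 cells/well, 4hr settle; cpd + conditioned medium 24hr; Luc reagent 30min RT; luminescence.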

The nature of experiment [19]: qHTS assay to identify small molecule phospholipidosis (PLD) inducers (AID 1259344; active = well fitted curve in the direction sought with a large enough effect; an effect the other way counts as inactive or inconclusive). An outline of the steps:
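Cells (HepG2, 900 per well) attach for 4 h, receive LipidTOX Red and compound together, incubate 24 h at 37 C, are fixed 30 min with paraformaldehyde/Hoechst, then imaged at one site per well.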

Thyrotropin receptor (Homo sapiens), sequence (P16473 whole entry, looked up): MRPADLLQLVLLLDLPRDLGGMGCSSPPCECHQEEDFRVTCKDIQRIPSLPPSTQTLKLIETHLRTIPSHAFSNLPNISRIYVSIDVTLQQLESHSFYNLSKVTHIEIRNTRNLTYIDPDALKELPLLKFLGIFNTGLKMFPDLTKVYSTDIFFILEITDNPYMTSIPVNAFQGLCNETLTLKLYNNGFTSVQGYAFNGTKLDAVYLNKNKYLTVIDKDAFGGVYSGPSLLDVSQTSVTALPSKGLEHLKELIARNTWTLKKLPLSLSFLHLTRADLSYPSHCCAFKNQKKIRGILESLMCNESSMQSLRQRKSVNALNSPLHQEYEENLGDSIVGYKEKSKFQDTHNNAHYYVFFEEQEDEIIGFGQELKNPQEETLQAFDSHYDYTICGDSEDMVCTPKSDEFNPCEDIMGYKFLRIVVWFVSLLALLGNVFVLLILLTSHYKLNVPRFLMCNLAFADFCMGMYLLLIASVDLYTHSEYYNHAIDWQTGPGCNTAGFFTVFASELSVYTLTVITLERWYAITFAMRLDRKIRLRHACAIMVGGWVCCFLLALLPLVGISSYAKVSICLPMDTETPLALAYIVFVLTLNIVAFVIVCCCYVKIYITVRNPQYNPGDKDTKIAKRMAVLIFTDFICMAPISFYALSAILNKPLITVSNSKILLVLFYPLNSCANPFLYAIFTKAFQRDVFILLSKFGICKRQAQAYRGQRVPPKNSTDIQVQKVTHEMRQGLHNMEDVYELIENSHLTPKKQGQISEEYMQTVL
Estrogen receptor beta (Homo sapiens), sequence (Q92731 whole entry, looked up): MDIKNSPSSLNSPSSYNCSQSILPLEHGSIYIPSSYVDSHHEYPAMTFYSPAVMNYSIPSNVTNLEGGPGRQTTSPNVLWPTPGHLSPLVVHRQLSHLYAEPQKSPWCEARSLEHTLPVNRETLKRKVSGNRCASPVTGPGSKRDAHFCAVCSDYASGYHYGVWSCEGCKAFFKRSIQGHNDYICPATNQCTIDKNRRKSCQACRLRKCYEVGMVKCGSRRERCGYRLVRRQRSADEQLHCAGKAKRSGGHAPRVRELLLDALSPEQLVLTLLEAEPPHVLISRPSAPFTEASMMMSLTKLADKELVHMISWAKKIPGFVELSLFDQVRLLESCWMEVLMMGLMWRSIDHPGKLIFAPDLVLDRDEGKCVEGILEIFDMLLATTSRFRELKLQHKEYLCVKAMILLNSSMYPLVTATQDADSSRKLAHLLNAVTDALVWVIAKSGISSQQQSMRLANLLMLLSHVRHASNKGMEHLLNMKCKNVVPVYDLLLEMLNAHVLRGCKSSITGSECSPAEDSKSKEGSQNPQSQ
Estrogen receptor (Homo sapiens), sequence (P03372 whole entry, looked up): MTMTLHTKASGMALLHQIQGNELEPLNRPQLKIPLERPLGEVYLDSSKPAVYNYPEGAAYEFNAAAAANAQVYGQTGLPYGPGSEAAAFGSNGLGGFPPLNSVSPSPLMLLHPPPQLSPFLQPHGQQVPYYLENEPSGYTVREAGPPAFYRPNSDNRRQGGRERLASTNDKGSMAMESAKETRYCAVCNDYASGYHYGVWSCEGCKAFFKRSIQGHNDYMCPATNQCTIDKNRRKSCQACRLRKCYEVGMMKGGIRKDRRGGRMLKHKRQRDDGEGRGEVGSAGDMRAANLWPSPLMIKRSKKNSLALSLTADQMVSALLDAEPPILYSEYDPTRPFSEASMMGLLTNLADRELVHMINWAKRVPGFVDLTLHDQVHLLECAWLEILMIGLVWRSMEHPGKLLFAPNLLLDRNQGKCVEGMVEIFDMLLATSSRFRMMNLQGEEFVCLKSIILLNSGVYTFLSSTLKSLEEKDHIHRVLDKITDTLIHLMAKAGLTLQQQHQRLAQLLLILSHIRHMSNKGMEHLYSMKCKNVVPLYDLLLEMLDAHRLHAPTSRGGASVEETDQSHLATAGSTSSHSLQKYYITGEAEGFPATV
Androgen receptor (Homo sapiens), sequence (P10275 whole entry, looked up): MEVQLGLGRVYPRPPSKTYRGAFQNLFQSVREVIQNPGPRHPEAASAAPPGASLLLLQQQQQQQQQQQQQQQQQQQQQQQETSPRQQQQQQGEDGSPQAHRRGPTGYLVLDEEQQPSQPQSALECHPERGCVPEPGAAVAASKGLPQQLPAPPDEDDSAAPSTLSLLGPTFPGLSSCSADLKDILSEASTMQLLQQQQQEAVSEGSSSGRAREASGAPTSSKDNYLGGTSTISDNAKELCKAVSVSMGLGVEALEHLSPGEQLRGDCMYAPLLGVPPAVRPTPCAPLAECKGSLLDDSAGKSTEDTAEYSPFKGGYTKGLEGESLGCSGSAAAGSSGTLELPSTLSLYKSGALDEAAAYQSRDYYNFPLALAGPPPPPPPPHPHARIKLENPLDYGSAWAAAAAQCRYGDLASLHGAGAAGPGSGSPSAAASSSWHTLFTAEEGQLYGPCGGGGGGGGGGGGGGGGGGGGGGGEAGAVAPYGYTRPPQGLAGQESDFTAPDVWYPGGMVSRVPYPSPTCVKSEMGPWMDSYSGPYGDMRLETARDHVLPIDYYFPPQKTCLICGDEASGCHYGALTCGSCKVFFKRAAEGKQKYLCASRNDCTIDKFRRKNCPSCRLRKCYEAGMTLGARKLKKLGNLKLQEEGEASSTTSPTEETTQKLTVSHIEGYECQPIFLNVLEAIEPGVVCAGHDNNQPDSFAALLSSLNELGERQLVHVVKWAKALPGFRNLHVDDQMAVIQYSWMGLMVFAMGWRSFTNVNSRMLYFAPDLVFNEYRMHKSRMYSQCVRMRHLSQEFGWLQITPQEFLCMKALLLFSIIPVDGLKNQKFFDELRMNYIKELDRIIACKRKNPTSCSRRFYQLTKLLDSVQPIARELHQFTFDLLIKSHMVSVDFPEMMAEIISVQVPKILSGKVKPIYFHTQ

As for `O=C(O)c1cc(O)c2c(c1)C(=O)c1cccc(O)c1C2=O`, the Potency result in experiment [1], in experiment [2], in [4], in experiment [5], in experiment [6] and in [7] was “inactive” throughout. In addition, the Potency entry in [8] and in experiment [9] was “inactive” throughout. Besides, the Potency in experiment [3] was 14.1 µM (active).
Consider `Cc1cccc(S(=O)(=O)O)c1C`, for which the Potency entry in experiment [1], in experiment [2], in experiment [3], in experiment [4], in experiment [10] and in [6] was “inactive” each time. In addition, the Potency result in experiment [11], in experiment [12], in experiment [13], in experiment [14], in experiment [8] and in experiment [9] was “inactive” each time. Also, the Potency result in experiment [15] is “inactive”.
With `CCCCCCCCCCCC[N+](C)(C)CCCCCCCCCCCC`, the Potency in experiment [1] was 27.3 µM (active); in [2], 30.6 µM (active); in [4], 54.5 µM (active); in experiment [5], 24.3 µM (active); in experiment [10], 27.3 µM (active); in experiment [13], 30.6 µM (active). For the same molecule, the Potency in [14] is 21.7 µM (active); in [7], 21.7 µM (active); in experiment [15], 68.6 µM (active). Further, the Potency entry in experiment [3], in experiment [6], in experiment [8] and in experiment [9] was “inactive” each time. The molecule was classed as inactive in experiment [16].
As for `CCC(CN)=C(c1ccccc1)c1ccccc1`, the Potency result in experiment [1], in [2], in experiment [3], in experiment [4], in experiment [5] and in experiment [10] was “inactive” in each case. Moreover, the Potency result in [6], in [11], in experiment [17], in experiment [8] and in [15] was “inactive” each time. The Potency in [12] is 23.7 µM (active). The call in [16] was inactive.
Turning to `O=Cc1cc(O)ccc1Br`, the Potency result in experiment [1], in experiment [2], in [4], in [10], in [6] and in [18] was “inactive” each time. Further, the Potency result in [11], in experiment [13], in experiment [14], in [7], in experiment [8] and in experiment [9] was “inactive” each time. Moreover, the Potency result in experiment [15] was “inactive”.
As for `NC(=O)CC[C@@H]1NC(=O)[C@H](Cc2ccccc2)NC(=O)[C@H](Cc2ccc(O)cc2)NC(=O)CCSSC[C@@H](C(=O)N2CCC[C@H]2C(=O)N[C@@H](CCCN=C(N)N)C(=O)NCC(N)=O)NC(=O)[C@H](CC(N)=O)NC1=O`, the Potency entry in [1], in experiment [19], in [3], in experiment [4], in experiment [5] and in experiment [10] was “inactive” each time. Moreover, the Potency result in [6], in [13], in experiment [14], in [7], in [9] and in experiment [15] was “inactive” in each case.
Take `CCC(N)(CO)CO`: the Potency entry in [1], in experiment [2], in experiment [3], in experiment [4], in experiment [5] and in [10] was “inactive” in each case. The Potency result in experiment [11], in [12], in experiment [13], in [14], in experiment [7] and in experiment [8] was “inactive” in each case. Besides, in [15], the Potency result is “inactive”.
Consider `CC(C)(C)CC(C)(C)c1ccc(OCCOCC[N+](C)(C)Cc2ccccc2)cc1`, for which the Potency in experiment [1] was 43.2 µM (active) and 21.1 µM (active); in experiment [5], 48.5 µM (active); in experiment [10], 61.1 µM (active) and inactive; in experiment [18], 4.22 µM (active); in experiment [12], 26.6 µM (active); in experiment [13] it was 27.3 µM (active) and 21.1 µM (active). Moreover, the Potency in [15] was 61.1 µM (active). Besides, the Potency result in [19], in [3], in experiment [4], in [6], in experiment [11] and in experiment [8] was “inactive” throughout. The Potency result in experiment [9] was “inactive”.
